# Source: PubChem BioAssay (National Center for Advancing Translational Sciences (NCATS))
# Hits are enriched below; roughly 11% of the tested compounds scored in any of these assays.
# G9a inh = qHTS Assay for Inhibitors of Histone Lysine Methyltransferase G9a | Histone-lysine N-methyltransferase EHMT2 (Homo sapiens), Q96KQ7 | G9a H3K9 monomethylation, AlphaScreen, 2 h | Potency, µM (titrated, usually from 102 µM), without a hit: at the highest dose activity, negative = inhibition, usual class: inhibitors | 350,000 tested, 8.8% active; also: potency is read from the fitted curve at half-maximal effect; nearly all actives have a fitted effect of over 75% in size
# Target sequence (Q96KQ7 913-1193 limits assumed): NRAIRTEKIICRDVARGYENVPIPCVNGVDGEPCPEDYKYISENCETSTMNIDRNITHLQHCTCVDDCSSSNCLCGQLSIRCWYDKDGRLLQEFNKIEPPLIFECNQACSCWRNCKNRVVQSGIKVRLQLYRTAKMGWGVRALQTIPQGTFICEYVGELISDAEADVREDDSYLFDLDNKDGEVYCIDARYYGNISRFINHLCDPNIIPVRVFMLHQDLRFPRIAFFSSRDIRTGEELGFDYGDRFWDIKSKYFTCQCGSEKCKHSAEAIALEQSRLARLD
#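 Enzyme 20 nM + cpd, 15 min RT; add b-H3K9 pep 500 nM / SAM 20 uM; 2 h RT; anti-H3K9me1 Ab 0.5 ug/mL + SA donor / anti-rabbit acceptor beads 20 ug/mL each, 10 min; AlphaScreen read.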
# Tau ThT inhib = qHTS for Inhibitors of Tau Fibril Formation, Thioflavin T Binding | recombinant tau K18 P301L, heparin-induced fibrillization, ThT fluorescence | Potency, µM (highest dose often 57.4 µM), inactives show top-dose activity, negative = inhibition, most hits filed as inhibitors | 270,000 tested, 2.1% active | AID 1460, 2008; also: potency is read from the fitted curve at half-maximal effect; nearly all actives have a fitted effect of over 55% in size
# Target sequence (P10636 561-689 P618L limits assumed): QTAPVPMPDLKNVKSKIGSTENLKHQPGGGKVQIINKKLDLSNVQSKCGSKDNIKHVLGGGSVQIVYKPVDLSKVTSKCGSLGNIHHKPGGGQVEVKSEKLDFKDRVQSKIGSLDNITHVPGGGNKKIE
#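 K18 P301L tau (15 uM + 0.24 uM Alexa 594-tagged), heparin 20 uM, NaOAc pH 7, 6 h 37 C; ThT 30 uM, 1 h RT, ex 450/em 510 nm.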
# Tau FP inhib = qHTS for Inhibitors of Tau Fibril Formation, Fluorescence Polarization. K18 P301L tau heparin fibrillization, Alexa594 FP, 6 h. 280,000 tested, 0.39% active. Potency, µM (doses to about 57.7 µM), without a hit: top-dose activity, negative = inhibition, usual class: inhibitors; also: potency is read from the fitted curve at half-maximal effect; nearly all actives have a fitted effect of over 55% in size
#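 Quantitative HTS format: compounds meet 15 uM recombinant K18 P301L tau and Alexa 594-tau tracer in 100 mM sodium acetate pH 7; 20 uM heparin triggers fibrillization at 37 C over 6 hr; FP gives the signal.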
# Sfp inh = qHTS Assay for Inhibitors of Bacillus subtilis Sfp phosphopantetheinyl transferase (PPTase) | Biochemical Sfp PPTase activity, qHTS | 310,000 tested, 3.5% active | Potency, µM, for inactives: largest response in the series, negative = inhibition, most hits filed as inhibitors | AID 1490, 2009;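 also: the enzyme is Sfp with the accession as filed and its product quenches rhodamine fluorescence; potency is read from the fitted curve at half-maximal effect; 0% = enzyme reaction without inhibitor and -100% = no enzyme wells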
#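 Reaction rates are the 30-min fluorescence difference (ex 525, em 598 nm) in wells containing 15 nM Sfp, 5 uM rhodamine-CoA and 12.5 uM BHQ-2-YbbR at pH 7.6 with 10 mM MgCl2.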
# Tau fluor counter = Counterscreen qHTS for Inhibitors of Tau Fibril Formation, Fluorescence Polarization; 280,000 tested, 0.93% active; tau K18 P301L Alexa594 fluorescence, heparin fibrillization; Potency, µM (doses to about 57.7 µM), for the others: at the top dose activity change, negative = decrease; also: potency is read from the fitted curve at half-maximal effect; nearly all actives have a fitted effect of over 55% in size
#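 Human tau K18 P301L (15 uM unlabeled, 0.24 uM Alexa 594-labeled) in 100 mM sodium acetate pH 7 with 20 uM heparin, 6 hr at 37 C. ThT 30 uM added, 1 hr ambient; Alexa 594 FP and total fluorescence read at 555/632 nm.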
# Coupling enz = qHTS Assay for Inhibitors of Fructose-1,6-bisphosphate Aldolase from Giardia Lamblia: Coupling assay counterscreen. AID 2472, 2010. 290,000 tested, 0.67% active. activity change, negative = inhibition, % at 58.2 µM, hits read low. coupling enzyme system counterscreen, AmpLite Red fluorescence; in the data active = activity change below about -30%
#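 Activity here indicates interference with the coupling reaction, not aldolase inhibition. Compounds at 57.5 uM final met coupling enzymes for 10 min at RT; substrate and AmpLite Red detection followed, with a 525/598 nm fluorescence read after 20 min.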
# * marks the source's active call; other numbers are inactive results; u = inconclusive; x = no result given; ! = not active in a repeat; [ ] = remark or other dose. Unless noted, calls follow the shape of the dose curve; as a rule, active = well fitted curve in the direction sought with a large enough effect; inconclusive = small, poorly fitted or top-dose-only effect, or another doubt; inactive = no such curve, though single readings can be large; an effect the other way counts as inactive or inconclusive. Unless noted, % is scaled to controls: 0 for no effect and ±100 for the full control effect.
SMILES,G9a inh,Tau ThT inhib,Tau FP inhib,Sfp inh,Tau fluor counter,Coupling enz
Oc1ccc(-c2n[nH]c(=S)n2-c2ccc3c(c2)OCCO3)cc1,0.708µM*,-6.9%,0.1%,79.4µM*,-5.9%,0.2
Cc1ccc(Cl)cc1N1CCN(S(=O)(=O)c2c(C)[nH]c(=O)[nH]c2=O)CC1,43.6%[12.7 µM],-18.6%,-7.8%,9.5%,-8.9%,4.7
CCc1cccc(NC(=O)Cn2c(=O)n(CC3CCC(C(=O)NCCc4ccccc4)CC3)c(=O)c3ccccc32)c1 (stereo not given),-23.0%[59 µM],0.9%,u,x,-25.8%,x
CCc1ccc(C2C(C(=O)O)c3ccccc3C(=O)N2C)cc1 (stereo not given),56.2µM*,-0.2%,0.6%,26.0%,-4.9%,4.1
Cc1ccsc1-c1nc(CSCC(=O)N2CCN(c3ccccc3)CC2)c(C)o1,44.7µM*,u,4.3%,-4.1%,-8.8%,4.9
COc1ccc(NS(=O)(=O)c2cccc(C(=O)N/N=C(\C)c3ccc(-n4ccnc4)cc3)c2)cc1,-2.2%[12.7 µM],-5.3%,-7.5%,-2.7%,-7.4%,-46.0*
O=c1[nH]c2cc3c(cc2cc1CN(Cc1ccco1)C(=S)NCC1CCCO1)OCCO3 (stereo not given),0.3%,8.8%,-5.8%[2.34 µM],18.7%,8.1%,-3.3
Cc1ccc(/C=N/N2CCN(c3ccncc3S(=O)(=O)N3CCCCC3)CC2)cc1,18.8%[2.33 µM],-18.8%,14.2%,-27.1%,-25.5%,-1.4
O=c1n(Cc2cc3c(cc2Cl)OCO3)c(=O)n2n1CC[C@H]1/C(=N\OC[C@@H](O)COCc3ccco3)[C@H]3O[C@@H]3[C@@H](O)[C@@H]12,x,-3.2%[11.5 µM],-1.4%[11.6 µM],18.1%,2.2%[11.6 µM],0.0
Cc1cc(N2CCN(C)CC2)nc2ccc(NC(=O)c3ccccc3F)cc12,-13.2%[59 µM],u,-1.7%,17.9%,u,1.1
Cc1nc(CCNC(=O)CC2C(=O)NCCN2Cc2ccccc2F)sc1C (stereo not given),44.7µM*,-15.2%,-10.9%,-8.4%,-15.2%,-8.0
CCn1c(O)c(/C=C/C=C/C=Nc2ccccc2)sc1=S,14.1µM*,u,-3.2%,u,0.3%,-3.8
O=C(O)c1ccc(Nc2nc3ccccc3n3cnnc23)cc1,3.9%[59 µM],-1.0%,6.2%,x,-0.2%,x
CC(NCC(=O)Nc1cc(S(=O)(=O)N2CCCCCC2)ccc1Cl)c1ccccc1 (stereo not given),10µM*,-7.0%,3.8%,-1.2%,-17.3%,-6.0
COCCn1c(SCc2ccc(F)cc2)nc2c1c(=O)[nH]c(=O)n2C,x,x,x,44.7µM*,x,-3.6
COc1cc(C2C3=C(CC(C)(C)CC3=O)N(C)C3=C2C(=O)CC(C)(C)C3)cc(Br)c1O,70.8µM*,x,x,-3.9%,x,-1.4
COCCCn1c(=S)[nH]c2c(sc3ccccc32)c1=O,u,-9.6%,1.2%,79.4µM*,-13.8%,0.1
C[C@]12CCC(O)CC1CCC1C2CC[C@]2(C)C(c3cc(C(F)(F)F)n[nH]3)CCC12 (stereo not given in full),26.4%[0.501 µM],x,-6.7%,9.5%,-25.6%,1.6
Cc1ccccc1-c1noc(-c2ccccc2OCC(=O)Nc2cccc([N+](=O)[O-])c2)n1,15.8µM*,u,14.1%,x,u,x
CCCN(CC1CC1)C(=O)CSc1ncnc2sccc12,39.8µM*,0.5%,-2.8%,-49.2%,-3.7%,-0.8
COc1ccc(C(=O)NCCSC2CCCCC2)cc1,-10.5%[59 µM],4.7%,9.6%,8.9%,8.7%,0.6
CCCc1nnc(NC(=O)Cn2c(=O)oc3ccccc32)s1,u,6.1%,5.7%,u,12.7%,-5.7
Cc1occc1-c1nnc(SCC(=O)c2c[nH]c3ccccc23)n1C,39.8µM*,u,u,50.1µM*,-14.2%,0.2
CCOC(=O)c1c(C)[nH]c(C)c1S(=O)(=O)N1CCN(C(=O)c2ccco2)CC1,15.6%,x,x,12.2%,x,x
COc1ccc(CC(=O)Nc2ccc(S(=O)(=O)N(C)C)cc2)cc1OC,9.0%[12.7 µM],-2.0%,-5.0%,15.4%,-3.1%,3.9
SMILES,G9a inh,Tau ThT inhib,Tau FP inhib,Sfp inh,Tau fluor counter,Coupling enz
COc1cc(C(=O)NC2=C(C#N)CCC2)cc(OC)c1OC,50.1µM*,1.5%,-5.0%,19.4%,0.8%,1.4
Cc1cc(C(F)(F)F)nn1Cc1n[nH]c(=S)n1-c1ccc(F)cc1,10µM*,-4.4%,8.2%,-21.4%,1.3%,3.2
COc1cc(C2Nc3ccccc3-c3nnc(SCc4ccc(Cl)cc4)nc3O2)ccc1OCC(=O)O (stereo not given),-6.3%[59 µM],u,6.9%,x,-21.2%,x
CCOc1ccc(Nc2nn(-c3ccc(OC(F)(F)F)cc3)nc2C(C)=O)cc1,6.9%[59 µM],-8.5%,-0.8%,x,2.9%,x
COc1cc(/C=N/Nc2ccc(C(F)(F)F)cn2)cc(OC)c1O,39.8µM*,u,3.9%,u,-23.5%,0.3
Cc1csc(NC(=O)c2cccc([N+](=O)[O-])c2C(=O)O)n1,-12.2%[0.501 µM],x,x,10.6%,x,1.1
COc1ccc(NS(=O)(=O)c2ccc3c(c2)[C@H]2C=CC[C@H]2[C@@H](c2ccc(C(=O)O)cc2)N3)cc1,25.1µM*,25.1µM*,-17.4%,-27.9%,u,1.8
S=C(NCc1ccco1)N1CCOCC1,-26.8%,-2.1%,7.8%,3.7%,-5.0%,-0.8
O=C(Nc1ccc(Cl)c(C(F)(F)F)c1)c1cc2nc(-c3ccc4c(c3)OCO4)cc(C(F)(F)F)n2n1,-2.4%[59 µM],-11.0%,-14.4%,x,-15.8%,x
COc1cc(CNCc2cccc(OC)c2OC)cc(OC)c1,33.9%[0.501 µM],x,x,-1.5%,x,-1.7
Cc1cc(C)n(-c2nnc(C)n2/N=C/c2cc(Br)ccc2OCc2ccccc2)n1,u,u,-1.4%,28.2µM*,-0.9%,-3.1
Cc1cccc(CCNC(=O)CCc2nnc(CCc3ccccc3)o2)n1,-10.1%[0.501 µM],-5.6%,1.7%,16.6%,-5.2%,0.0
CCOc1ccc(-c2nc(C(N)=O)c3c(n2)n(-c2ccc4c(c2)OCO4)c(=O)n3CC)cc1,4.8%[59 µM],0.0%,-13.4%,x,-5.1%,x
COC(=O)c1cc2c(cc1NC(=O)c1c(C)nn(-c3ccc(C)cc3)c1-n1cccc1)OCO2,-20.5%[59 µM],2.2%,9.1%,x,-0.1%,x
Cc1ccccc1N1C(S)=C(C#N)C(=O)NC12CCCCC2,35.5µM*,0.7%,-4.0%,14.1µM*,-3.1%,1.4
COc1cc(C(=O)Nc2ccccc2OCc2cc(=O)n3cc(C)sc3n2)cc(OC)c1OC,22.1%[59 µM],0.6%,-0.5%,x,-3.9%,x
CCC(Cc1ccccc1)NC(=O)C1CC1 (stereo not given),21.7%[59 µM],x,x,18.6%,x,-0.5
